Measured values taken from PubChem BioAssay (NCATS).
Values joined by “and” are separate entries in the source; they are usually repeats but may differ in a detail not shown here. Equal values may be shown once. Inconclusive results are not listed. A structure can be active in one record and inactive in another. Active and inactive are the calls of the source. The call rests on the fitted dose curve; in most records, active means well fitted inhibition curve with a large enough effect; inconclusive means small, poorly fitted or top-dose-only effect; inactive means flat fitted curve, though single readings scatter.

Columns and labels:
P94_40 = test: qHTS profiling for inhibitors of Plasmodium falciparum proliferation (AID 504749); details: P. falciparum in erythrocytes, SYBR Green DNA, 72 h; series mostly up to 28.7 µM
In short: (§1)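 Readout was DNA-dye fluorescence from lysed cultures, ex 485/em 535 nm. Parasitized red cells had grown 72 h with compound; data scaled between 0.29 uM artemisinin and DMSO wells and corrected using vehicle-only plates.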

PAD = test: as above; details: P. falciparum in erythrocytes, SYBR Green DNA, 72 h; series mostly up to 28.7 µM
In short: as §1

PC15 = test: as above; details: P. falciparum in erythrocytes, SYBR Green DNA, 72 h; series mostly up to 28.7 µM
In short: as §1

PC49 = test: as above; details: P. falciparum in erythrocytes, SYBR Green DNA, 72 h; series mostly up to 28.7 µM
In short: as §1

TAB109 = test: as above; details: P. falciparum in erythrocytes, SYBR Green DNA, 72 h; series mostly up to 28.7 µM
In short: as §1

TAB165 = test: as above; details: P. falciparum in erythrocytes, SYBR Green DNA, 72 h; series mostly up to 28.7 µM
In short: as §1

W2 = test: as above; details: P. falciparum in erythrocytes, SYBR Green DNA, 72 h; series mostly up to 28.7 µM
In short: as §1

CRL-7250 = normal cell line; test: Cytotoxic Profiling of Annotated Libraries Using Quantitative High-Throughput Screening (AID 1296008); details: Five cell lines viability, CellTiter-Glo ATP luminescence, 48-72 h; max response: stronger effect = lower value; on max response: on the % scale 0 is the no-effect control and ±100 the full control effect
In short: (§2)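 Cells exposed to compounds for 48 or 72 hr at 37 degrees Celsius. Viability read as ATP-coupled luminescence with CellTiter-Glo after 10 min at room temperature.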

KB-3-1 = test: as above; details: Five cell lines viability, CellTiter-Glo ATP luminescence, 48-72 h; max response: stronger effect = lower value
In short: as §2

MKL-1 = test: qHTS assay to identify novel small-molecules to repurpose for Merkel cell carcinoma treatment (AID 1296009); details: MCC and control cell lines, CellTiter-Glo viability, 72 h; series mostly up to 46 µM
In short: (§3)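 Cells were incubated with compound for 72 hr at 37 degree celsius before CellTiter-Glo addition. Luminescence was normalized with no-cell wells as full cytotoxicity and DMSO as baseline.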

HaCat [1] = test: Cytotoxic Profiling of Annotated Libraries Using Quantitative High-Throughput Screening (AID 1296008); details: Five cell lines viability, CellTiter-Glo ATP luminescence, 48-72 h; max response: stronger effect = lower value; on max response: on the % scale 0 is the no-effect control and ±100 the full control effect
In short: as §2

NIH3T3 = test: as above; details: Five cell lines viability, CellTiter-Glo ATP luminescence, 48-72 h; max response: stronger effect = lower value
In short: as §2

MCC-13 = test: qHTS assay to identify novel small-molecules to repurpose for Merkel cell carcinoma treatment (AID 1296009); details: MCC and control cell lines, CellTiter-Glo viability, 72 h; series mostly up to 46 µM
In short: as §3

MCC-26 = test: as above; details: MCC and control cell lines, CellTiter-Glo viability, 72 h; series mostly up to 46 µM
In short: as §3

HEK293 = test: Cytotoxic Profiling of Annotated Libraries Using Quantitative High-Throughput Screening (AID 1296008); details: Five cell lines viability, CellTiter-Glo ATP luminescence, 48-72 h; max response: stronger effect = lower value; on max response: on the % scale 0 is the no-effect control and ±100 the full control effect
In short: as §2

HACAT [2] = test: qHTS assay to identify novel small-molecules to repurpose for Merkel cell carcinoma treatment (AID 1296009); details: MCC and control cell lines, CellTiter-Glo viability, 72 h; series mostly up to 44.8 µM
In short: as §3

PC26 = test: qHTS profiling for inhibitors of Plasmodium falciparum proliferation (AID 504749); details: P. falciparum in erythrocytes, SYBR Green DNA, 72 h; series mostly up to 28.7 µM
In short: as §1

TAB113 = test: as above; details: P. falciparum in erythrocytes, SYBR Green DNA, 72 h; series mostly up to 28.7 µM
In short: as §1

SC27B = test: as above; details: P. falciparum in erythrocytes, SYBR Green DNA, 72 h; series mostly up to 28.7 µM
In short: as §1
Further: nearly all actives have a fitted effect of over 60% in size.
Potency means the concentration at half of the fitted maximal effect.

COc1cc(C(=O)NS(=O)(=O)c2ccccc2C)ccc1Cc1cn(C)c2ccc(NC(=O)OC3CCCC3)cc12
inactive: Potency (PAD) | Potency (PC15) | Potency (PC49) | Potency (TAB109) | Potency (TAB165) | outcome (CRL-7250) | max response (KB-3-1) -2.66% | Potency (MKL-1)
active: Potency (P94_40) 12.6 µM | Potency (W2) 7.57 µM

O=C(Nc1cn[nH]c1-c1nc2ccc(CN3CCOCC3)cc2[nH]1)NC1CC1
active: Potency (CRL-7250) 1.3 µM | Potency (HaCat [1]) 2.64 µM and 231 nM | Potency (KB-3-1) 5.9 µM and 4.11 µM | Potency (NIH3T3) 1.48 µM and 1.84 µM | Potency (MCC-13) 0.935 µM | Potency (MCC-26) 1.87 µM

CC(=O)OCC(=O)[C@@]1(O)[C@H](C)C[C@H]2[C@@H]3C=C(C)C4=Cc5c(cnn5-c5ccccc5)C[C@]4(C)[C@@H]3[C@@H](O)C[C@@]21C
inactive: max response (HaCat [1]) -6.31% | outcome (KB-3-1) | Potency (MCC-13) | Potency (MCC-26) | Potency (MKL-1)
active: Potency (CRL-7250) 20.9 µM | Potency (NIH3T3) 14.8 µM

CCn1cc(-c2ccnc3[nH]c(-c4cccc(CN(C)C)c4)cc23)c(-c2ccc(NC(=O)N(C)C)cc2)n1
active: Potency (CRL-7250) 14.8 µM | Potency (HaCat [1]) 0.0893 µM | Potency (KB-3-1) 1.87 µM and 63.2 nM | Potency (NIH3T3) 3.72 µM and 632 nM | Potency (MKL-1) 0.0372 µM

Cc1cc(Nc2cc(CN3CCOCC3)c3nc(C)c(Cc4ccc(Cl)cc4F)n3n2)n[nH]1
active: Potency (HEK293) 11.8 µM and 16.4 µM | Potency (HaCat [1]) 14.8 µM | Potency (KB-3-1) 4.18 µM and 5.17 µM | Potency (NIH3T3) 13.2 µM and 11.6 µM
inactive: max response (HaCat [1]) -23.1%

CC[C@H](CO)Nc1nc(NCc2ccccc2)c2ncn(C(C)C)c2n1
active: Potency (CRL-7250) 26.4 µM
inactive: max response (NIH3T3) -26.8% | Potency (MCC-13) | Potency (MCC-26) | Potency (MKL-1)

NC(=O)c1cccc2cn(-c3ccc([C@@H]4CCCNC4)cc3)nc12
active: Potency (MKL-1) 18.7 µM
inactive: max response (CRL-7250) -21.5% and 4.62% | max response (KB-3-1) -3.07% and -13.7% | max response (NIH3T3) -38.6% and -0.532% | Potency (MCC-13)

CN1CCN(Cc2ccc(NC(=O)Nc3ccc(Oc4cc(NC(=O)C5CC5)ncn4)cc3)cc2C(F)(F)F)CC1
active: Potency (CRL-7250) 418 nM and 1.3 µM | Potency (HaCat [1]) 743 nM and 920 nM | Potency (KB-3-1) 132 nM and 206 nM | Potency (NIH3T3) 0.59 µM | Potency (MCC-13) 2.35 µM | Potency (MKL-1) 0.372 µM

CC(NCc1ccc2c(c1)nc(NC(=O)c1ccc(-c3cn[nH]c3)s1)n2CC(C)(C)O)C(C)(C)C (centres undefined)
active: Potency (CRL-7250) 0.296 µM | Potency (HaCat [1]) 0.743 µM | Potency (KB-3-1) 0.209 µM | Potency (NIH3T3) 0.59 µM | Potency (MCC-13) 2.35 µM | Potency (MCC-26) 1.48 µM | Potency (MKL-1) 0.332 µM

CC1(C)CCC(c2ccc(Cl)cc2)=C(CN2CCN(c3ccc(C(=O)NS(=O)(=O)c4ccc(N[C@H](CCN5CCOCC5)CSc5ccccc5)c(S(=O)(=O)C(F)(F)F)c4)cc3)CC2)C1
inactive: max response (CRL-7250) 3.93% | max response (KB-3-1) -2.09% | Potency (MCC-13) | Potency (MCC-26)
active: Potency (MKL-1) 0.418 µM

CNC(=O)c1c(F)cccc1Nc1nc(Nc2cc3c(cc2OC)CCN3C(=O)CN(C)C)nc2[nH]ccc12
inactive: outcome (HaCat [1]) | Potency (HACAT [2])
active: Potency (HEK293) 4.18 µM and 13 µM | Potency (HaCat [1]) 18.4 µM | Potency (NIH3T3) 7.31 µM | Potency (MCC-26) 23.5 µM | Potency (MKL-1) 18.7 µM

COc1cc2ncn(-c3cc(OCc4ccccc4C(F)(F)F)c(C(N)=O)s3)c2cc1OC
active: Potency (HEK293) 0.469 µM | Potency (KB-3-1) 0.418 µM
inactive: max response (NIH3T3) -29.2% | Potency (MCC-26)

CC(C)c1ccccc1Cc1cc(C(=O)Nc2ccc(S(=O)(=O)c3ccccc3C(C)(C)C)cc2)c(O)c(O)c1O
inactive: Potency (MCC-26)
active: Potency (KB-3-1) 8.33 µM | Potency (MKL-1) 26.4 µM

CCCCc1nc2cc(C=CC(=O)NO)ccc2n1CCN(CC)CC
active: Potency (HEK293) 3.72 µM | Potency (HaCat [1]) 4.69 µM | Potency (KB-3-1) 2.64 µM | Potency (NIH3T3) 4.18 µM | Potency (MCC-13) 7.43 µM | Potency (MCC-26) 8.33 µM | Potency (MKL-1) 3.32 µM

COc1cc(OC2CCN(C)CC2)ccc1Nc1ncc2c(n1)n(C1CCCC1)c(=O)n2C
inactive: Potency (MCC-26)
active: Potency (HaCat [1]) 13.2 µM | Potency (KB-3-1) 4.18 µM | Potency (NIH3T3) 18.7 µM

CC(C)(O)CCc1ccc(OCc2cc(-c3cccc(OC(F)F)c3)c3ncccc3c2)cc1
inactive: outcome (HaCat [1]) | max response (NIH3T3) 4.85% | Potency (HACAT [2]) | Potency (MCC-13) | Potency (MCC-26) | Potency (MKL-1)

CC(C)(C)NC(=O)[C@H]1CN(Cc2cccnc2)CCN1C[C@@H](O)C[C@@H](Cc1ccccc1)C(=O)N[C@H]1c2ccccc2C[C@H]1O
active: Potency (P94_40) 11.2 µM | Potency (PC26) 8.49 µM | Potency (TAB113) 11.2 µM | Potency (W2) 6.01 µM
inactive: Potency (PC49) | max response (KB-3-1) -44.5% | Potency (MCC-13) | Potency (MCC-26) | Potency (MKL-1)

COc1ccc(OC)c(-c2nnc3ccc(-c4ccc(OC)c(O[C@@H]5CCOC5)c4)nn23)c1
active: Potency (HEK293) 8.33 µM | Potency (HaCat [1]) 1.46 µM | Potency (KB-3-1) 6.51 µM | Potency (NIH3T3) 33.2 µM

COc1ccc(C(=O)CC2(O)C(=O)Nc3c(Cl)ccc(Cl)c32)cc1 (centres undefined)
active: Potency (HEK293) 2.64 µM | Potency (HaCat [1]) 4.11 µM | Potency (KB-3-1) 3.72 µM and 5.17 µM | Potency (NIH3T3) 9.35 µM and 2.91 µM

C=CC(=O)Nc1cc2c(Nc3ccc(F)c(Cl)c3)ncnc2cc1C#CC(C)(C)N1CCN(C)CC1
active: Potency (HEK293) 2.96 µM | Potency (HaCat [1]) 2.09 µM | Potency (MCC-13) 11.8 µM | Potency (MKL-1) 6.62 µM

O=C(O)CO.[NH2-].[NH2-].[Pt+2]
inactive: Potency (P94_40) | Potency (PAD) | Potency (PC15) | Potency (PC26) | Potency (PC49) | Potency (SC27B) | Potency (TAB109) | Potency (TAB113) | Potency (TAB165) | Potency (W2)

O=C(CCCCCCNC(=O)c1cnc(N(c2ccccc2)c2ccccc2)nc1)NO
active: Potency (HEK293) 13.2 µM and 7.31 µM | Potency (HaCat [1]) 16.6 µM | Potency (KB-3-1) 11.8 µM and 8.2 µM | Potency (MKL-1) 9.35 µM

Cc1cc(CN2CCN(c3c(Br)cnc4nc(-c5ccc(N6CCN(C)CC6)cc5)[nH]c34)CC2)no1
inactive: Potency (MCC-26)
active: Potency (HEK293) 23.5 µM and 9.2 µM | Potency (HaCat [1]) 2.35 µM | Potency (KB-3-1) 18.7 µM and 16.4 µM | Potency (NIH3T3) 13.2 µM and 1.46 µM | Potency (MKL-1) 3.32 µM

CC(C)c1noc(N2CCC(COc3ccc(-c4ccc(S(C)(=O)=O)cc4)nc3)CC2)n1
active: Potency (HEK293) 7.43 µM and 8.2 µM
inactive: max response (HaCat [1]) -15.4% and 4.61% | max response (NIH3T3) -1.13% and 3.22% | Potency (MCC-13) | Potency (MCC-26) | Potency (MKL-1)

O=C(Nc1nc2cccc(-c3ccc(CN4CCS(=O)(=O)CC4)cc3)n2n1)C1CC1
inactive: max response (NIH3T3) -23.2% | Potency (MCC-13)
active: Potency (HEK293) 10.5 µM and 10.3 µM | Potency (KB-3-1) 8.33 µM

CCCCOc1c(C(=O)c2c(F)cc(C)cc2F)cnc2n[nH]cc12
inactive: outcome (KB-3-1) | Potency (MCC-13) | Potency (MCC-26) | Potency (MKL-1)
active: Potency (HEK293) 14.8 µM and 2.59 µM | Potency (NIH3T3) 16.6 µM
